Several values for one entry are separate records, joined by “and”; a condition that tells them apart may be missing. Equal values may be shown once. The whole screen tested about 5,500 compounds, of which about 2,000 (36%) were called active. Another 18% or so got no clear call; they are omitted. No stated cut-off is given here; in the data, active means normalized growth mostly below about 0.91 (no sharp cut-off); inconclusive means no clear call, values can overlap the other calls; inactive means mostly above about 0.92. The list shows a part of the results. Where a structure was tested more than once in an assay, its records may differ in their call.
Assay: chemical genetic growth profiling, strain panel (AID 1159580);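 further: tested at 20 µM; growth read once vehicle control cultures reached saturation at 30 °C; 1 = growth at the plate median or of vehicle wells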
Details: S. cerevisiae deletion strains, growth OD

Measured: normalized growth

CCN(CC)C(=S)SSC(=S)N(CC)CC
active: locus YKL009W, strain mrt4, stronger effect = lower value 0.606 | locus YKL068W, stronger effect = lower value 0.0556 | locus YKL085W, strain MDH1 (second series), stronger effect = lower value 0.0512 | locus YKL085W, strain MDH1, stronger effect = lower value 0.0512 | locus YKL160W, strain elf1, stronger effect = lower value 0.0678 | locus YKL190W, strain CNB1, stronger effect = lower value 0.0509 | locus YKR001C, strain vps1, stronger effect = lower value 0.0705 | locus YKR026C, strain gcn3, stronger effect = lower value 0.0628 | locus YKR091W, strain srl3, stronger effect = lower value 0.0583 | locus YLL001W, strain dnm1, stronger effect = lower value 0.0613 | locus YLL026W, stronger effect = lower value 0.0601 | locus YLL041C, strain sdh2, stronger effect = lower value 0.0577 | locus YLR027C, strain aat2, stronger effect = lower value 0.0572 | locus YLR039C, strain RIC1, stronger effect = lower value 0.0861 | locus YLR058C, strain SHM2, stronger effect = lower value 0.0583 | locus YLR102C, strain apc9, stronger effect = lower value 0.0612 | locus YLR113W, strain HOG1, stronger effect = lower value 0.133 | locus YLR221C, strain rsa3, stronger effect = lower value 0.0619 | locus YLR258W, strain gsy2, stronger effect = lower value 0.0609 | locus YLR262C, strain YPT6 (second series), stronger effect = lower value 0.0822 | locus YLR262C, strain YPT6, stronger effect = lower value 0.109 | locus YLR268W, strain sec22, stronger effect = lower value 0.061 | locus YLR320W, strain mms22, stronger effect = lower value 0.087 | locus YLR330W, strain CHS5, stronger effect = lower value 0.0617 | locus YLR342W, strain FKS1 (second series), stronger effect = lower value 0.0677 | locus YLR342W, strain FKS1, stronger effect = lower value 0.0645 | locus YLR357W, strain rsc2, stronger effect = lower value 0.119 | locus YLR370C, strain arc18, stronger effect = lower value 0.0622 | locus YLR371W, strain rom2, stronger effect = lower value 0.0655 | locus YLR384C, strain iki3, stronger effect = lower value 0.0605 | locus YLR418C, strain cdc73, stronger effect = lower value 0.0926 | locus YML016C, strain PPZ1, stronger effect = lower value 0.052 | locus YML032C, strain rad52, stronger effect = lower value 0.263 | locus YML120C, strain ndi1, stronger effect = lower value 0.0591 | locus YML124C, strain tub3, stronger effect = lower value 0.0572 | locus YMR058W, strain fet3, stronger effect = lower value 0.0624 | locus YMR078C, strain ctf18, stronger effect = lower value 0.073 | locus YMR125W, strain sto1, stronger effect = lower value 0.0735 | locus YMR129W, stronger effect = lower value 0.0588 | locus YMR205C, strain PFK2, stronger effect = lower value 0.088 | locus YMR223W, strain ubp8, stronger effect = lower value 0.0608 | locus YMR231W, strain pep5, stronger effect = lower value 0.0654 | locus YMR263W, strain SAP30, stronger effect = lower value 0.0587 | locus YMR307W, strain GAS1, stronger effect = lower value 0.0974 | locus YNL067W, strain RPL9B, stronger effect = lower value 0.0505 | locus YNL071W, strain lat1, stronger effect = lower value 0.0618 | locus YNL128W, strain TEP1, stronger effect = lower value 0.0626 and 0.0798
0.0635 (active) and 0.949 (inactive): locus YJR075W, strain HOC1, stronger effect = lower value
